According to PubChem BioAssay AID488839 (Broad Institute, 2010):
Hit rate of the full screen: of about 330,000 compounds, about 35 (0.01%) were called active.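 Rule for the calls: active = highest replicate inhibition of at least 50% and at least 75% of replicates reaching 50%; inconclusive = only one of the two criteria met; inactive = both criteria failed.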 A selection follows.

Biological target: Cyclin-dependent kinase 5 (Homo sapiens) + Cyclin-dependent kinase 5 activator 1 (Homo sapiens) (UniProt Q00535+Q15078)
Sequence (Q00535 whole entry, looked up): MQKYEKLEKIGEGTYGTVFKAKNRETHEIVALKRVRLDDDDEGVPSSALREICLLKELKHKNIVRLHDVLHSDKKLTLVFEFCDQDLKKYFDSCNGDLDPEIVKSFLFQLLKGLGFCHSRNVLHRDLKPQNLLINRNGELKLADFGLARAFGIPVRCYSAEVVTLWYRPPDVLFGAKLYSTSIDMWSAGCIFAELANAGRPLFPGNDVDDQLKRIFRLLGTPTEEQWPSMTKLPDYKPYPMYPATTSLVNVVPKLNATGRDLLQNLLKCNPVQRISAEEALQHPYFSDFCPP
Sequence (Q15078 whole entry, looked up): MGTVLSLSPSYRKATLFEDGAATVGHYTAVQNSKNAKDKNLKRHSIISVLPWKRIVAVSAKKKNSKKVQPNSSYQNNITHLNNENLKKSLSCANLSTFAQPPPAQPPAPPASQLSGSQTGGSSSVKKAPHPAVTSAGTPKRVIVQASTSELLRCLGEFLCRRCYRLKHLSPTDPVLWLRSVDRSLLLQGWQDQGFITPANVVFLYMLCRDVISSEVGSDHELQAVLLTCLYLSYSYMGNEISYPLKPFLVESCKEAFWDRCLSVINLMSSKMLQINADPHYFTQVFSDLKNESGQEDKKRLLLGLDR
Test: inhibitors of human CDK5/p35 kinase, primary screen, biochemical, single concentration (AID 488839);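 note: plate controls were DMSO neutral control for no effect and GW8510 at 10 µM for full effect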
Settings: Recombinant CDK5/p35, ADP-Glo luminescence, 60 min; at 10 µM; stronger effect = higher value

inhibition, inactive:
COc1ccc(-c2csc3nc(-c4ccccc4F)oc(=O)c23)cc1OC -0.745%
CCCN1CNC(=S)N(CCc2ccccc2)C1 0.897%
OCc1n[nH]c(CO)n1 -0.355%
CC(C)COC(=O)n1c(=O)oc2ccc(S(=O)(=O)N3CCCCC3)cc21 -6.42%
COc1ccc(NC(=O)CC2C(=O)NC3CCCCC3N2C(=O)c2ccc(F)cc2)cc1 (stereo unspecified) 0.318%
CN(CC(=O)Nc1ccc(F)cc1)CC(=O)N1CCCCC1 1.08%
Cc1coc2c(O)cc3c(c12)OC1(N2CCCCC2)C(=O)NCCCC31 (stereo unspecified) -0.717%
CCCCN1C(=O)C(C)=C(C)C1OCCc1ccc(OC)c(OC)c1 (stereo unspecified) 1.7%
N/C(=N\OC(=O)Nc1ccccc1)c1ccno1 -1.08%
Cc1c2cnn(-c3ccccc3)c(=O)c2c(C)n1CCCC(=O)N1CCN(C)CC1 0.518%
COc1ccccc1NC(=O)CSc1nnc(-c2ccoc2C)n1CCc1ccccc1 -0.569%
COc1ccccc1NC(=O)c1ccc(N2CC3CC(C2)c2cccc(=O)n2C3)c(NC(=O)c2cccnc2)c1 (stereo unspecified) -1.98%
CC1C(C)N(C(=O)CCl)c2ccccc2N1C(=O)CCl (stereo unspecified) 1.01%
C[C@H](NC(=O)C1CC(=O)N(c2ccc3c(c2)OCO3)C1)C(=O)NCc1ccco1 (stereo partly specified) -0.436%
CCc1n[nH]c(=S)n1/N=C/c1c[nH]c2ccc(Br)cc12 2.39%
COC(=O)Cc1ccc(OCC(=O)NC2CCCC2)cc1 0.995%
O=C(Nc1c2c(nn1-c1ccc(F)cc1)CS(=O)C2)C12CC3CC(CC(C3)C1)C2 (stereo unspecified) -0.258%
Cc1cccc(C(=O)NCc2nnc(SC(C)C(=O)Nc3nnc(C)s3)n2C)c1 (stereo unspecified) 1.14%
COc1ccc(Cl)cc1NC(=O)COC(=O)C(CC(C)C)N1C(=O)C2CC=CCC2C1=O (stereo unspecified) -0.94%
CCOC(=O)c1ccc2[nH]c(C)c(CN3CCN(C)CC3)c(=O)c2c1 -4.67%
COc1ccc(OC)c(NC(=O)CN(Cc2ccc(Cl)cc2)S(C)(=O)=O)c1 0.423%
O=C(CSc1nnc(SCc2ccc(Cl)cc2)s1)N/N=C/c1ccccc1Cl -1.05%
O=S(=O)(NCCSc1ccccn1)c1ccc(Cl)cc1 0.39%
O=C(C1CCN(C2CCN(Cc3ccc4cc(F)ccc4n3)CC2)CC1)N1CCCC1 0.175%
COc1ccc(C(=O)Cn2nnc(-c3ccc(N4CCOCC4)cc3)n2)cc1OC -3.2%
COC(=O)c1c(NC(=O)c2c(Cl)cnn2C)sc(C)c1C -2.29%
O=c1[nH]c2ccc(S(=O)(=O)N3CCCC3)cc2[nH]1 -0.663%
CCOc1ccc(OCCSc2nc3ccccc3n2CC(=O)O)cc1 0.306%
Cc1nc(-c2nnc(SCC(=O)Nc3cc(C(F)(F)F)cc(C(F)(F)F)c3)n2C)cs1 -0.227%
CCCCCCCC(=O)OC(CN1CCCCCC1)CN1CCCC1=O (stereo unspecified) 0.855%
CC(CC(=O)Nc1ccc(F)cc1F)S(=O)(=O)c1ccc2c(c1)NC(=O)CO2 (stereo unspecified) 0.798%
COc1ccccc1NC(=O)C1CCCN(c2cc(C)nc3ncnn23)C1 (stereo unspecified) 0.792%
Cc1cccc(C)c1NC(=O)CNC(=O)C1CCCC1 0.783%
Cc1ccc(Nc2cc(=O)n(C3CCCCC3)c(=O)[nH]2)cc1C -0.561%
CC(C)NC(=O)COCc1cc(-c2ccc3c(c2)OCO3)on1 -3.05%
CC(=O)Nc1ccc(OC(=O)COc2ccc(Br)cc2)cc1 -1.45%
CCCNC(=O)c1c(Cl)cnn1-c1ccc(C)cc1 -0.745%
Cc1noc(C)c1NC(=O)Nc1ccc2c(c1)C(=O)N([C@H](C)CO)C[C@H](C)[C@@H](CN(C)S(=O)(=O)c1cn(C)cn1)O2 0.62%
O=C(CCc1nnc2ccc(NCc3ccco3)nn12)Nc1cc(F)ccc1F 0.605%
O=C(O)Cn1c(Cc2ccccc2)nc2ccccc21 -0.592%
COc1ccc(C2OC(=O)CC2C(=O)NC(C)C)cc1 (stereo unspecified) -11.3%
O=C(CC1Nc2ccccc2NC1=O)Nc1ccccc1 (stereo unspecified) 1.13%
CCCCCCSc1ccc([C@@H]2[C@@H]3C(=O)N(CC)C(=O)[C@@H]3[C@]3(C(=O)OC)CCCCN23)cc1OC -6.06%
Cc1ccccc1NS(=O)(=O)CCCCC(Cl)(Cl)Cl -0.0868%
O=C(COc1coc(CN2CCN(c3ccccc3F)CC2)cc1=O)N1CCc2ccccc21 0.232%
COc1ccc(Cl)cc1NC(=O)CN(C)CC(=O)Nc1ccc2c(c1)OCO2 1.26%
O=Cc1c(N2CCN(c3cccc(Cl)c3)CC2)nc2ccccn2c1=O -1.83%
CN1CCN(S(=O)(=O)c2ccc(N3CCN(S(=O)(=O)c4cccs4)CC3)nc2)CC1 -0.333%
CCC(C)c1ccccc1N1CC(C(=O)N2CCN(S(=O)(=O)c3ccc(F)cc3)CC2)CC1=O (stereo unspecified) 0.723%
CC(C)[C@H](NC(=O)N1CCn2c1nc1ccccc12)C(=O)NC1CC1 2.48%
COc1cc(C(=O)N2CCN(S(=O)(=O)c3ccc(C(C)C)cc3)CC2)ccc1OCC(=O)N1CCOCC1 -0.998%
Cc1cccc(NC(=O)c2ccc(OCC(=O)NCc3ccccc3)cc2)c1C 0.801%
Cc1nc2c(-c3ccc(F)cc3)c(C)nn2c(C)c1CCC(=O)NCc1ccco1 -0.00338%
CCc1ccc(C(=O)CSc2nnc(C)c(=O)[nH]2)cc1 -0.74%
Cc1cc(C)cc(Oc2nc3c(C)cccn3c(=O)c2/C=C(\C#N)C(=O)NC2CCS(=O)(=O)C2)c1 (stereo unspecified) 0.399%
CC(C)[C@H](NC(=O)N1CCn2c1nc1ccccc12)C(=O)NCCc1ccccc1 1.82%
COC(=O)c1ccccc1NC(=O)C1CCN(S(=O)(=O)c2cc(OC)ccc2OC)CC1 0.427%
N#Cc1ccc(C(=O)Nc2nc(-c3cccs3)c(C(=O)C(F)(F)F)s2)cc1 -1.16%
O=C(Cn1nc(Cc2cccnc2)c2ccccc2c1=O)NCC1CCCO1 (stereo unspecified) -0.846%
CCOC(=O)Cc1c(C)nc2c(C#N)c(C)nn2c1C -2.18%
CC(C)CCN(C(=O)c1csnn1)C(C(=O)NC1CCCC1)c1ccccc1 (stereo unspecified) 0.702%
COCc1c(N)c(C)nc(Cl)c1C#N 11.1%
O=C(Cn1nc(C(=O)O)c2ccccc2c1=O)Nc1ccc(F)cc1 0.796%
CCC(C)(C)NC(=O)C(c1ccc(OC)cc1)N(C(=O)CCC(=O)Nc1cc(C)on1)c1ccc(OC)cc1OC (stereo unspecified) -0.155%
CCSc1ccccc1C(=O)NCc1ccc(OC)cc1 0.696%
COc1ccc(OC)c(/C(C)=N\NC(=O)c2cc3cc(Cl)ccc3n2C)c1 0.107%
CS(=O)(=O)N(CC(=O)N1CCCCCC1)c1cccc(Cl)c1Cl 0.703%
CCOc1ccc(C(=O)NC2CCN(CC(=O)NCc3cccs3)CC2)cc1 1.1%
CC(C)CCNC(=O)C1CCCN(S(=O)(=O)c2ccc(F)cc2)C1 (stereo unspecified) -0.29%
COc1ccc(-c2nc3n(c(=O)c2C#N)CCS3)c(OC)c1 0.425%
CC(Sc1nnnn1C)C(=O)NC(=O)NC1CCCCC1 (stereo unspecified) -1.1%
CCc1c(C)nc2c(-c3ccccc3)c(C)nn2c1Nc1ccc(NC(C)=O)cc1 0.169%
CCN(C(=O)COC(=O)c1ccccc1O)c1cccc2ccccc12 -1.97%
COc1cccc(CC2(CO)CCCN(Cc3ccc(OC(F)F)cc3)C2)c1 (stereo unspecified) 0.552%
Cc1ccc(C2SCC(=O)N2c2ccccc2)cc1 (stereo unspecified) 0.449%
COC(=O)Nc1ncc(CN2C(=O)c3ccccc3C2=O)s1 0.873%
CCC(C)NC(=O)Cn1nc(C(F)(F)F)c2c1CCC2 (stereo unspecified) -1.07%
Cc1ccc(C)c(NS(=O)(=O)c2cc(Br)cnc2N)c1 -0.401%
CSCCC(NS(=O)(=O)c1ccccc1F)C(=O)N1CC=C(c2ccccc2)CC1 (stereo unspecified) 0.0413%
CCCCCCCC[n+]1cccc(C(=O)N2c3c(nc(N)[nH]c3=O)NC(C)C2C)c1 (stereo unspecified) -4.49%
CC(OC(=O)Cc1ccc(F)cc1)C(=O)N1CCc2ccccc21 (stereo unspecified) -7.94%
O=C(O)/C(=C/c1cccnc1)NC(=O)c1ccccc1 1.62%
O=C(O)CN1C(=O)CC(Cc2ccccc2)C1=O (stereo unspecified) -1.35%
CC(Nc1ccccc1)c1cccnc1 (stereo unspecified) -1.25%
Cc1nc2nc(COc3ccccc3)[nH]n2c(=O)c1Cc1ccccc1 -2%
Cc1csc(OCC(=O)Nc2ccc(C)c(C)c2)n1 -0.147%
CCS(=O)(=O)c1ccc(C(=O)NC)c(Cl)c1Cl -2.96%
CCc1cccc(C)c1N(C(=O)Cn1c(CO)nc2ccccc21)C(C)COC (stereo unspecified) -0.226%
O=c1c2ccccc2ccc2ccc(P(=O)(O)O)cc12 1.94%
CCC(C)N(C(=O)Cn1nc(C)c([N+](=O)[O-])c1C)C1CCS(=O)(=O)C1 (stereo unspecified) -0.0593%
Cc1c(CCO)c(=O)[nH]n1C(=O)c1c(F)cccc1F 0.283%
